Assay results published in PubChem BioAssay AID1159580 (chemical genetic matrix, 2015).
The whole screen tested about 5,500 compounds, of which about 2,000 (36%) were called active. Not shown: some 18% with an inconclusive outcome. Cut-off read from the data, not from the text of the source: active = normalized growth mostly below about 0.91 (no sharp cut-off); inconclusive = no clear call, values can overlap the other calls; inactive = mostly above about 0.92. This is one part of the list.

Assay: chemical genetic growth profiling, strain panel (AID 1159580);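 note: tested at 20 µM; growth read once vehicle control cultures reached saturation at 30 °C; 1 = growth at the plate median or of vehicle wells; lower values mean less growth of the strain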
Conditions: S. cerevisiae deletion strains, growth OD

Measured: normalized growth

Cc1cc(N)c2ccccc2[n+]1CCCCCCCCCCCCCC[n+]1c(C)cc(N)c2ccccc21
active: locus YAL013W, strain DEP1, active compounds read low 0.365 | locus YAL040C, strain CLN3, active compounds read low 0.0844 | locus YCL061C, strain MRC1 (second series), active compounds read low 0.0514 | locus YDR150W, strain NUM1, active compounds read low 0.0556 | locus YDR363W, strain ESC2, active compounds read low 0.0835 | locus YER002W, strain NOP16, active compounds read low 0.0687 | locus YNL175C, strain NOP13, active compounds read low 0.0676 | locus YNL197C, strain WHI3, active compounds read low 0.0663 | locus YNL224C, strain SQS1, active compounds read low 0.068 | locus YOR083W, strain WHI5 (second series), active compounds read low 0.0774
